From PubChem BioAssay (NCI)
This is part of a sample that, as a whole, favours compounds with a hit. Of some 83,000 tested, about 20% had one in any assay.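 Growth was measured after 48 h exposure to one concentration of compound in 96-well plates. Values under 10 count as active.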 Values without a mark were called inactive. Calls of active or inactive are those of the source.

Experiments:
Assay in all cases: NCI-60 one-dose screen, 48 h (100 = growth as untreated, 0 = no growth, -100 = all killed)
Conditions in all cases: 10 µM
[1] = tested on: SK-MEL-2 melanoma
[2] = tested on: EKVX NSCLC
[3] = tested on: SN12C renal
[4] = tested on: UO-31 renal
[5] = tested on: TK-10 renal
[6] = tested on: ACHN renal
[7] = tested on: CAKI-1 renal
[8] = tested on: A498 renal
[9] = tested on: CCRF-CEM leukemia
[10] = tested on: RPMI-8226 leukemia
[11] = tested on: OVCAR-8 ovarian
[12] = tested on: OVCAR-5 ovarian
[13] = tested on: OVCAR-4 ovarian
[14] = tested on: SK-OV-3 ovarian
[15] = tested on: IGROV1 ovarian
[16] = tested on: OVCAR-3 ovarian
[17] = tested on: HS 578T breast
[18] = tested on: NCI/ADR-RES ovarian

O=C(Nc1ccncc1)c1ccc(-n2c(=O)[nH]c3ccccc3c2=O)cc1
growth [1]: 91.9%
growth [2]: 94.2%
growth [3]: 90.5%
growth [4]: 87.3%
growth [5]: 103%
growth [6]: 96.2%
growth [7]: 87.3%
growth [8]: 114%
growth [9]: -31.5% (active)
growth [10]: 100%
growth [11]: 96%
growth [12]: 100%
growth [13]: 93.3%
growth [14]: 99.3%
growth [15]: 107%
growth [16]: 113%
growth [17]: 92.4%
growth [18]: 103%

CCOC(=O)C1=C(N)N(c2ccc(Cl)cc2)C2=C(C(=O)CC(C)(C)C2)C1c1ccc(N2CCOCC2)cc1 (stereo not drawn)
growth [1]: 96.2%
growth [2]: 74.6%
growth [3]: 97.7%
growth [4]: 85.3%
growth [5]: 98%
growth [6]: 112%
growth [7]: 86.7%
growth [8]: 119%
growth [9]: 100%
growth [10]: 99.9%
growth [11]: 100%
growth [12]: 106%
growth [13]: 105%
growth [14]: 109%
growth [15]: 98%
growth [16]: 102%
growth [17]: 109%
growth [18]: 97.4%

C=C(C)[C@@H]1CC[C@]2(C)[C@H](CC=C3[C@@H]4CC(C)(C)CC[C@]4(C(=O)N4CCOCC4)CC[C@]32C)[C@@]1(C)CCCN
growth [1]: -92.1% (active)
growth [2]: -84.1% (active)
growth [3]: -89.1% (active)
growth [4]: -100% (active)
growth [5]: -95.7% (active)
growth [6]: -100% (active)
growth [7]: -96.3% (active)
growth [8]: -89.5% (active)
growth [9]: -57.2% (active)
growth [10]: -51.2% (active)
growth [11]: -66.3% (active)
growth [12]: -98.9% (active)
growth [13]: -89.4% (active)
growth [14]: -94.6% (active)
growth [15]: -91.2% (active)
growth [16]: -84.8% (active)
growth [17]: -63.4% (active)
growth [18]: -59.8% (active)

COc1cccc(-c2ccnc(/N=C(\N)Nc3ccc(S(=O)(=O)Nc4nc(C)cc(C)n4)cc3)n2)c1
growth [1]: 100%
growth [2]: 92.7%
growth [3]: 100%
growth [4]: 64.1%
growth [5]: 111%
growth [6]: 97.3%
growth [7]: 80.4%
growth [8]: 114%
growth [9]: 98.5%
growth [10]: 90.1%
growth [11]: 102%
growth [12]: 107%
growth [13]: 96%
growth [14]: 84%
growth [15]: 83.4%
growth [16]: 99.3%
growth [17]: 86.4%
growth [18]: 103%

CN1CCN(c2ccc(Nc3nc(NCCCNC(=O)c4ccc(F)cc4)c4sccc4n3)cc2)CC1
growth [1]: 106%
growth [2]: 87.8%
growth [3]: 78.8%
growth [4]: 71.6%
growth [5]: 119%
growth [6]: 36.7%
growth [7]: 69.8%
growth [8]: 129%
growth [9]: 18.8%
growth [10]: -22.5% (active)
growth [11]: 47.5%
growth [12]: 78.2%
growth [13]: 80.1%
growth [14]: 102%
growth [15]: 77.8%
growth [16]: 61.6%
growth [17]: 84.1%
growth [18]: 76.2%

O=C(Nc1ccccc1)Nc1nc2ccccc2s1
growth [1]: 92.9%
growth [2]: 64.1%
growth [3]: 88.9%
growth [4]: 57.5%
growth [5]: 95.4%
growth [6]: 82.2%
growth [7]: 76.7%
growth [8]: 129%
growth [9]: 67.5%
growth [10]: 78.3%
growth [11]: 90.2%
growth [12]: 92.4%
growth [13]: 78.2%
growth [14]: 78.4%
growth [15]: 54.8%
growth [16]: 110%
growth [17]: 86.9%
growth [18]: 91.8%

O=C(Cn1cc(CSc2nnc3oc4ccccc4n23)nn1)Nc1cccc(Cl)c1
growth [1]: 55.6%
growth [2]: 57.6%
growth [3]: 76.5%
growth [4]: 55.3%
growth [5]: 79.3%
growth [6]: 66.7%
growth [7]: 59.8%
growth [8]: 106%
growth [9]: 50.6%
growth [10]: 48.5%
growth [11]: 74.9%
growth [12]: 87.8%
growth [13]: 63.4%
growth [14]: 54.3%
growth [15]: 78.7%
growth [16]: 78.5%
growth [17]: 66.6%
growth [18]: 53.4%

C=C(C)[C@@H]1CC[C@]2(C(=O)OC)CC[C@]3(C)[C@H](CC[C@@H]4[C@@]5(C)CC[C@H](N)C(C)(C)[C@@H]5CC[C@]43C)[C@@H]12
growth [1]: -75.3% (active)
growth [2]: -95.7% (active)
growth [3]: -92.8% (active)
growth [4]: -100% (active)
growth [5]: -87.8% (active)
growth [6]: -100% (active)
growth [7]: -99.9% (active)
growth [8]: -91.6% (active)
growth [9]: -52.3% (active)
growth [10]: -30.7% (active)
growth [11]: -77.4% (active)
growth [12]: -100% (active)
growth [13]: -93.1% (active)
growth [14]: -54.8% (active)
growth [15]: -95.8% (active)
growth [16]: -78.1% (active)
growth [17]: -59.3% (active)
growth [18]: -83% (active)

CC(=C(c1ccc(OCCN2CCCCC2)cc1)c1ccc(OCCN2CCCCC2)cc1)c1ccccc1
growth [1]: 20.2%
growth [2]: 73.6%
growth [3]: 68.6%
growth [4]: 2.17% (active)
growth [5]: 70.4%
growth [6]: 12.7%
growth [7]: 33.7%
growth [8]: 136%
growth [9]: -19.2% (active)
growth [10]: -31.3% (active)
growth [11]: 53.5%
growth [12]: 46.3%
growth [13]: 63.8%
growth [14]: 74.6%
growth [15]: 60.7%
growth [16]: 28.3%
growth [17]: 29.5%
growth [18]: 51.6%

CCN(CC)CCOc1ccc(C(=C(C)c2ccccc2)c2ccc(OCCN(CC)CC)cc2)cc1
growth [1]: -75.8% (active)
growth [2]: 35.3%
growth [3]: 56.9%
growth [4]: -41.6% (active)
growth [5]: -9.31% (active)
growth [6]: -13.3% (active)
growth [7]: 8.81% (active)
growth [8]: 78.5%
growth [9]: -27.2% (active)
growth [10]: -35.4% (active)
growth [11]: 25.2%
growth [12]: 24.9%
growth [13]: 13.6%
growth [14]: 58%
growth [15]: 34%
growth [16]: -7.71% (active)
growth [17]: -8.15% (active)
growth [18]: 29%

C=C(C)[C@@H]1CC[C@]2(COP(=O)(OCC)OCC)CC[C@]3(C)[C@H](CC[C@@H]4[C@@](C)(CCCN)[C@H](C(=C)C)CC[C@]43C)[C@@H]12
growth [1]: 27.2%
growth [2]: 21.6%
growth [3]: 14.7%
growth [4]: 16.7%
growth [5]: 57.4%
growth [6]: 22.3%
growth [7]: 19.5%
growth [8]: 61.1%
growth [9]: 2.27% (active)
growth [10]: -34.4% (active)
growth [11]: 26%
growth [12]: 43.2%
growth [13]: 23.2%
growth [14]: 46.2%
growth [15]: 40.4%
growth [16]: 24.2%
growth [17]: 31.3%
growth [18]: 18.9%

CC1(C)CC[C@]2(C(=O)O)CC[C@]3(C)C(=CC[C@@H]4[C@@]5(C)C/C(=C/c6ccncc6)[C@H](O)C(C)(C)[C@@H]5CC[C@]43C)[C@@H]2C1
growth [1]: 55.4%
growth [2]: 30.1%
growth [3]: 55%
growth [4]: 32.9%
growth [5]: 46.9%
growth [6]: 25.7%
growth [7]: 35.6%
growth [8]: 65%
growth [9]: 21%
growth [10]: 19%
growth [11]: 44.5%
growth [12]: 67.6%
growth [13]: 42.6%
growth [14]: 65%
growth [15]: 49.1%
growth [16]: 40.9%
growth [17]: 52.7%
growth [18]: 32.7%

O=c1[nH]c2ccc(Cl)cc2cc1CSc1ccc(Nc2nccc(-c3ccc(Cl)cc3)n2)cc1
growth [1]: 99.2%
growth [2]: 82%
growth [3]: 72.9%
growth [4]: 90%
growth [5]: 36.4%
growth [6]: 83.5%
growth [7]: 84.9%
growth [8]: 118%
growth [9]: 74.8%
growth [10]: 73%
growth [11]: -0.363% (active)
growth [12]: 81.3%
growth [13]: -59.9% (active)
growth [14]: 122%
growth [15]: 84.7%
growth [16]: -63.1% (active)
growth [17]: 56.8%
growth [18]: 50.2%

Cc1cc2c(c(O)c1Br)-c1ncoc1C(=O)[C@]1(C)CC[C@H](C(C)C)[C@H]21
growth [1]: 4.52% (active)
growth [2]: 46.7%
growth [3]: 54.5%
growth [4]: 50.3%
growth [5]: 68.8%
growth [6]: 52.2%
growth [7]: 55.4%
growth [8]: 104%
growth [9]: 14.2%
growth [10]: 4.28% (active)
growth [11]: 32.6%
growth [12]: 73.2%
growth [13]: 52.4%
growth [14]: 57%
growth [15]: 52.2%
growth [16]: 18.2%
growth [17]: 54.7%
growth [18]: 27.8%

Cc1ccc(C(=O)NCCCNc2nc(Nc3ccc(N4CCN(C)CC4)cc3)nc3ccsc23)cc1
growth [1]: 81.8%
growth [2]: 71.2%
growth [3]: 72.6%
growth [4]: 56.7%
growth [5]: 87.2%
growth [6]: 30.5%
growth [7]: 54%
growth [8]: 137%
growth [9]: 4.37% (active)
growth [10]: 10.1%
growth [11]: 29.2%
growth [12]: 69.1%
growth [13]: 39.6%
growth [14]: 92.9%
growth [15]: 69.2%
growth [16]: 31%
growth [17]: 66.9%
growth [18]: 46.5%

O=C(c1ccc(-n2c(=O)[nH]c3ccccc3c2=O)cc1)N1CCOCC1
growth [1]: 102%
growth [2]: 101%
growth [3]: 89.8%
growth [4]: 82.5%
growth [5]: 97.2%
growth [6]: 103%
growth [7]: 89%
growth [8]: 116%
growth [9]: 108%
growth [10]: 120%
growth [11]: 108%
growth [12]: 102%
growth [13]: 114%
growth [14]: 124%
growth [15]: 104%
growth [16]: 108%
growth [17]: 101%
growth [18]: 106%
